This is an account of results in PubChem BioAssay AID588852 (The Scripps Research Institute Molecular Screening Center, 2011).

Out of some 360,000 compounds screened, about 4,600 (1.3%) were called active.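 Rule for the calls: active = percent inhibition above its own plate's cutoff, namely the mean of that plate's compound wells plus 3 SD; inactive = the rest.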 Shown is part of a subset that was picked to be rich in actives.

In the assay the target is Muscarinic acetylcholine receptor M1 (Homo sapiens) (UniProt P11229). As to the kind of experiment: human M1 muscarinic receptor antagonists, primary screen, CHO-K1 cells, Fluo-8 calcium fluorescence, 1536-well (AID 588852).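 Note: peak over basal fluorescence ratio during 140 s after agonist addition; 0% = ACh EC80 plus DMSO and 100% = DMSO alone without agonist.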 To be noted: CHO-K1 hM1, Fluo-8 calcium fluorescence, ACh EC80 antagonist; at 3 µM; active compounds read high.
Sequence of Muscarinic acetylcholine receptor M1 (Homo sapiens) (P11229 whole entry, looked up): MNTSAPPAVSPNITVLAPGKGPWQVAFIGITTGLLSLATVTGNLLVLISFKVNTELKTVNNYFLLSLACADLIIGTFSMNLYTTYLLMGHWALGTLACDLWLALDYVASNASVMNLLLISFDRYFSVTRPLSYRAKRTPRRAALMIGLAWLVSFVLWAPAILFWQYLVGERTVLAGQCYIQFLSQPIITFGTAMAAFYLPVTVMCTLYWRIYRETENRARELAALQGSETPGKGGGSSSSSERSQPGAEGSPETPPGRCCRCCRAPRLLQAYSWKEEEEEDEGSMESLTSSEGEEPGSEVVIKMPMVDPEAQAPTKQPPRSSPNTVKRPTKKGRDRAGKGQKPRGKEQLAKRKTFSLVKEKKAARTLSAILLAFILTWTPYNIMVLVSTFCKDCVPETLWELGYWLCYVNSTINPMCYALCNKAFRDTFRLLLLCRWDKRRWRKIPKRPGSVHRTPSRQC
Turning to `O=C(CCc1ccc(S(=O)(=O)N2CCOCC2)cc1)OCC(=O)c1ccc(Br)cc1`, the inhibition (usually the relative decrease from the control value, in per cent) was 9.26% (inactive).
The value for `Cc1nnc(SC(C)C(=O)c2c[nH]c3ccccc23)n1C1CC1` (stereo not given) was 2.35% (inactive); that for `CCOC(=O)c1nnn(CC(=O)Nc2cccc(F)c2)c1C(=O)OCC` was -2.12% (inactive); that for `COc1ccc(Cc2nc3ccc(C(=O)N4CCC(N(C)C)C4)cc3o2)cc1` (stereo not given) was 3.18% (inactive).
On to `Cc1cc(Br)cn2c(Cc3cccc(F)c3)c(-c3cccc(Br)c3)nc12`, for which the inhibition is -3.87% (inactive).
In the case of `CN1OC[C@@H]2CN(C(=O)c3cccc4ccccc34)[C@H](c3ccc(N4CCCCC4)cc3)C[C@@H]21` it was 19.7% (inactive).
In the case of `Cc1cc([N+](=O)[O-])nn1CC(=O)Nc1ccc(Cc2ccncc2)cc1` it was 28.3% (active).
In the case of `CC(C)CN(C(=O)c1ccc2c(c1)OCO2)C1CCS(=O)(=O)C1` (stereo not given) it was 6.67% (inactive); in that of `Cn1c(SCC(=O)N2CCCc3ccccc32)nc2ccccc2c1=O`, 31.9% (active); in that of `COc1ccccc1N(C)S(=O)(=O)c1ccc(C(=O)N2CCC(C(N)=O)CC2)cc1`, -7.95% (inactive).
On to `CCOC(=O)N1CCN(S(=O)(=O)c2ccc(C(=O)Nc3ccc(F)cc3F)cc2)CC1`, for which the inhibition was 5.69% (inactive).
For the molecule `CN(C)N(C)C(=O)C(O)(c1ccccc1)c1ccccc1`, the inhibition is 17.7% (inactive).
In the case of `CCOC(=O)N1CCN(Cc2nc3cc(NC(C)=O)ccc3n2C)CC1` it was -2.65% (inactive).
In the case of `COC(=O)C1=C(C)NC2=C(C(=O)c3ccccc32)C1c1ccc(-c2ccc(C(=O)O)cc2)o1` (stereo not given) it was 32.9% (active); in that of `O=C(NCCCn1ccnc1)C1CCCN(S(=O)(=O)c2cc(Cl)ccc2Cl)C1` (stereo not given), 5.3% (inactive).
In the case of `Cc1cc(=O)oc2cc(OCC3CC(c4ccccc4Cl)=NO3)ccc12` (stereo not given) it was -6.21% (inactive); in that of `O=C(NCCN1CCOCC1)c1ccc2c(c1)N(Cc1cccc(Cl)c1)C(=O)c1ccccc1S2(=O)=O`, -3.27% (inactive).
With `CC1(C)Cc2c(cnn2-c2cccc(F)c2)C(NC(=O)c2cc[n+]([O-])cc2)C1` (stereo not given), the inhibition was 9.23% (inactive).
The value for `CCN1CCN(CCNC(=O)c2ccc(/C=C3/Sc4ccccc4N(Cc4cccc(C)c4)C3=O)cc2)CC1` was 35.2% (active).
Consider `Cc1cc(C)cc(C(=O)NCCN2CCOCC2)c1`, for which the inhibition is -11.1% (inactive).
In the case of `COC(CCN(C)C)(c1ccccc1)c1ccccc1` it was 60.4% (active); in that of `CC(/C=C/c1ccccc1)=N\NC(=O)C1CC1(C)c1ccccc1` (stereo not given), -3.18% (inactive).
As for `CCOC(=O)[C@H]1[C@H]2COc3ccc(C)cc3[C@@H]2N2C(=O)CN(Cc3ccc(F)cc3)C(=O)[C@@]12C`, the inhibition is 35.9% (active).
The value for `COc1ccc(-c2cc(NC(C)=O)c3ncc(-c4cc(OC)c(OC)c(OC)c4)n3c2)cn1` was -10.3% (inactive); that for `COc1cc(C(=O)N(C)Cc2cccc(OC)c2OC)ccc1OCC(=O)Nc1cccc(C(F)(F)F)c1` was 5.88% (inactive); that for `CCOC(=O)c1ccc(N2C(=O)CC(N3CCN(C(=O)c4ccccc4)CC3)C2=O)cc1` (stereo not given) was -7.68% (inactive).
In the case of `CN1CCN(C2Cc3ccc(Cl)cc3Sc3ccc(F)cc32)CC1` (stereo not given) it was 60% (active); in that of `Cc1nn(Cc2ccc(C(=O)N3N=C(C(F)F)CC3(O)C(F)F)cc2)c(C)c1[N+](=O)[O-]` (stereo not given), -0.52% (inactive); in that of `CCC1C(=O)NCCN1C(=O)c1ccc2nc(Cc3ccc(OC)cc3)oc2c1` (stereo not given), -5.11% (inactive).
The value for `CCN1C(=O)[C@@H]2[C@@H]3CN(S(=O)(=O)c4ccccc4C)[C@@H](c4ccc(Cl)cc4)[C@@H]3C(=O)C[C@@H]2C1=O` was 4.67% (inactive); that for `O=C(CSc1nc2nccnc2c(=O)n1Cc1cccs1)Nc1ccccc1F` was 9.12% (inactive).
Consider `COc1cc(NC(=O)COc2ccccc2Cl)ccc1NC(=O)C(C)C`, for which the inhibition was 6.01% (inactive).
The value for `Fc1ccc(CNCc2ccc(Br)cc2)cc1` was -0.53% (inactive); that for `NC(=O)c1nsc(C(=O)N(CC(=O)NCc2ccc(F)cc2)Cc2ccco2)c1N` was -9.5% (inactive); that for `CSc1ccccc1C(=O)Nc1cccc(C(C)=O)c1` was 0.3% (inactive).
The value for `COC(=O)c1ccc(NC(=O)CSc2nnc(CNc3ccc(OC)cc3)n2C)cc1` was 64.6% (active); that for `COc1cccc(CN(C)C(=O)CC[C@H]2O[C@@H](n3cnc4c(NC(=O)c5ccccc5)ncnc43)[C@H](O)[C@@H]2O)c1` was -19.1% (inactive); that for `C=CCOC(=O)C1=C[C@@H](c2ccc3c(c2)OCO3)C[C@@H](OCCCCO)O1` was -1.17% (inactive).
In the case of `CCOC(=O)[C@H]1Nc2ccc(Cl)cc2[C@@H]2[C@H]1C1CC(c3ccccc31)N2C(=O)OCc1ccccc1` (stereo not given in full) it was 6.68% (inactive).
With `COc1ccccc1C(CNC(=O)c1ccc(C)c(S(=O)(=O)N2CCCCC2)c1)N(C)C` (stereo not given), the inhibition is 101% (active).
The value for `Cc1ccccc1NC(=O)CSC1=NCCN1` was -2.31% (inactive); that for `CC(=O)Nc1cc(-c2ccccc2N(C)C)cn2c(-c3ccc(F)c(Cl)c3)cnc12` was -16.4% (inactive).
The value for `COc1ccc(/C=C/C(=O)c2c(O)cc(OC)cc2OC)cc1` was 4.93% (inactive).
Turning to `CN(CCO)C(=O)c1nc[nH]c1C(=O)N(C)Cc1ccccc1`, the inhibition is -4.9% (inactive).
Regarding `CC(C)(C)c1ccc(CCC2OCC(CN3CCOCC3)O2)cc1` (stereo not given), the inhibition was -5.48% (inactive).
`S=C(NCCCc1cnc[nH]1)NCCCN(Cc1ccc(Cl)c(Cl)c1)c1ccc(Br)cn1`: the inhibition is 0.91% (inactive).
The value for `CC1=NC2(CCCc3c2no[n+]3[O-])N(O)C1(C)C` (stereo not given) was 0.36% (inactive).
The value for `CN(C)C(CNC(=O)c1cccc(S(=O)(=O)Nc2ccc(Br)cc2)c1)c1ccco1` (stereo not given) was -0.14% (inactive); that for `CCN1CCN(c2c(Cl)cccc2NC(=O)c2ccc(Br)o2)CC1` was 33% (active).
The value for `O=C(NCCCn1ccnc1)c1cc2c(s1)CCCC2` was -5.2% (inactive); that for `Cc1nc2cc(NC(=O)Nc3cccc(F)c3)ccc2n1C` was -17.2% (inactive); that for `Cc1ccc(C(=O)NCC(=O)OCc2nnc(-c3ccccc3)o2)cc1` was -11.3% (inactive).
With `CC(C)C1Nc2c(C(=O)O)cccc2C(Nc2ccccc2C(=O)O)C1(C)C` (stereo not given), the inhibition is 2.52% (inactive).
The value for `O=C(CCN1CCN(c2ccccc2)CC1)NNC(=S)Nc1ccccc1` was 17.2% (inactive); that for `N#C[C@]1(S(=O)(=O)c2ccccc2)C[C@@H]2ON=C(c3cccc(Br)c3)[C@@H]2C1` was 33.5% (active); that for `CCC1Sc2ccc(S(=O)(=O)CCC(=O)NCc3cccs3)cc2NC1=O` (stereo not given) was -5.05% (inactive).
The value for `COc1ccc(C(=O)Oc2ccc(-c3nnco3)cc2)cc1S(=O)(=O)N1CCOCC1` was 0.6% (inactive).
In the case of `CC(C)C(NC(=O)c1c(F)cccc1F)C(=O)NNC(=O)c1ccccc1` (stereo not given) it was 7.65% (inactive).
Take `CN(Cc1ccc(C(F)(F)F)cc1)C(=O)[C@H]1O[C@@H](n2cnc3c(N)ncnc32)[C@H](O)[C@@H]1O`: the inhibition was -26% (inactive).
As for `Cc1ccc(C(=O)NCC(=O)NCc2cc(=O)n(C)c(=O)n2C)cc1`, the inhibition is -9.92% (inactive).
The value for `Cn1nccc1C(=O)NC1CCCc2c1cnn2-c1ccc(F)cc1F` (stereo not given) was 31.6% (active).
In the case of `CC(=O)NS(=O)(=O)c1ccc2c(c1)Cc1cc(S(=O)(=O)NC(C)=O)ccc1-2` it was -13.4% (inactive).
On to `Cc1ccn2c(=O)c(C(=O)NCCC3=CCCCC3)c(O)nc2c1`, for which the inhibition was -8.96% (inactive).
The value for `O=C(CSc1nc2ccccc2c(=O)n1CCCO)NC1CC1` was -2.1% (inactive); that for `Cc1ccc(S(=O)(=O)NCC(=O)N(CC(=O)NCC2CCCO2)c2cccc(F)c2)cc1` (stereo not given) was -7.09% (inactive); that for `Cc1ccc2c(NC(=O)C3CC3)cccc2n1` was -22.4% (inactive).
In the case of `CCN1/C(=C\c2ccc3ccccc3[n+]2CC)Sc2cc(C)ccc21` it was 59% (active); in that of `COC(=O)c1ccc2nc(-c3cccc(Br)c3)c(Cc3ccc(OC)cc3C)n2c1`, -41.3% (inactive); in that of `CN(C)C(=O)c1cccc(-c2cnc3sc(NCc4ccc5c(c4)OCO5)nn23)c1`, -4.01% (inactive).
The value for `CN(C)CCOC(=O)C(c1ccccc1)C1(O)CCCC1` (stereo not given) was 99.4% (active); that for `CC(C)Oc1cc(F)ccc1-c1cc(C(=O)Nc2ccc(F)cc2)[nH]n1` was 5.41% (inactive).
`COc1cc(CN2CCCC(C(=O)c3ccc(SC)cc3)C2)cc(Cl)c1O` (stereo not given): the inhibition was -1.81% (inactive).
The value for `COc1cc(/C=C/C(=O)N2c3ccccc3Sc3ccc(C(F)(F)F)cc32)cc(OC)c1OC` was -6.22% (inactive); that for `O=C(Cc1ccc(Cl)cc1)NC(=S)Nc1ccccc1O` was 64.7% (active); that for `O=C(/C=C/[C@H]1O[C@@H](n2ccc(=O)[nH]c2=O)[C@H](O)[C@@H]1O)NCc1ccccn1` was -44.8% (inactive).
In the case of `COc1ccc(C(CCN(Cc2ccc(OC)c(OC)c2)C(=O)CCl)c2ccccc2)cc1` (stereo not given) it was -0.77% (inactive); in that of `O=C(NCc1cccnc1)c1nc(-c2cccs2)no1`, -2.8% (inactive); in that of `Cn1c(SCC(=O)N2CCCCC2)nc2c(c1=O)SCC2`, 17.4% (inactive).
In the case of `O=C(Nc1cccc2c1N(C(=O)c1ccco1)CCC2)c1ccco1` it was -11.2% (inactive); in that of `Cc1ccccc1NC(=O)Cc1nc(COC(=O)CNC(=O)c2ccc(Cl)cc2Cl)cs1`, -13% (inactive).
`COc1ccc(Nc2cc(=O)n(-c3ccccc3)c3c2c(=O)n(C)c(=O)n3C)cc1`: the inhibition is 12.9% (inactive).
In the case of `COc1cc(CN2CCN(Cc3ccc(C)cc3)CC2)c([N+](=O)[O-])cc1OC` it was -6.59% (inactive); in that of `CN(Cc1ccccc1F)C(=O)C(Cc1ccccc1)NC(=O)c1ccccc1` (stereo not given), 33.5% (active).
In the case of `CCc1ccc[n+](-c2nc([O-])sc2C=O)c1`, the inhibition is -4.29% (inactive).
Consider `CC(C)(C)Cc1c(C2CCCCC2)nc2ccc(Br)cn12`, for which the inhibition is -23.6% (inactive).
The value for `CC1(Cc2ccccc2C#N)C(=O)Nc2ccc(-c3ccc4[nH]ccc4c3)cc21` (stereo not given) was 8.72% (inactive); that for `O=C(CSc1nc2c(cnn2-c2ccc(F)cc2)c(=O)[nH]1)N1CCCCCC1` was 39.7% (active); that for `CC(C)(C)C(=O)NC1CC2CCCC(C1)N2C(=O)Nc1ccccc1F` (stereo not given) was -7.35% (inactive).
In the case of `CCN(CC)CCN(C(=O)c1ccc2c(c1)CCCC2)c1nc2c(OC)cccc2s1` it was 14.3% (inactive); in that of `Cc1ccccc1C(OCCN(C)C)C1CCCCC1` (stereo not given), 99.8% (active).
